According to PubChem BioAssay AID651638 (Johns Hopkins Ion Channel Center, 2012):
Among all 2,400 compounds or so, about 2,400 (100%) were called active.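 The calls were made as follows: active = ratio percent of control, averaged over triplicates, above buffer control mean plus 5 SD (cut at about 64% in these data); inactive = the rest.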 So high a share suggests a set chosen from earlier hits. The list is a sample of the results.

Target: Potassium channel subfamily K member 3 (Homo sapiens) (UniProt O14649)
Assay: retest of human KCNK3 channel inhibitors, confirmation, CHO cells, FluxOR thallium flux, triplicate (AID 651638);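 also: ratio is the fluorescence rise from min to max over baseline after thallium stimulus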
Settings: FluxOR fluorescence, at 10 µM, active compounds read high

Chain of Potassium channel subfamily K member 3 (Homo sapiens) (O14649 whole entry, looked up): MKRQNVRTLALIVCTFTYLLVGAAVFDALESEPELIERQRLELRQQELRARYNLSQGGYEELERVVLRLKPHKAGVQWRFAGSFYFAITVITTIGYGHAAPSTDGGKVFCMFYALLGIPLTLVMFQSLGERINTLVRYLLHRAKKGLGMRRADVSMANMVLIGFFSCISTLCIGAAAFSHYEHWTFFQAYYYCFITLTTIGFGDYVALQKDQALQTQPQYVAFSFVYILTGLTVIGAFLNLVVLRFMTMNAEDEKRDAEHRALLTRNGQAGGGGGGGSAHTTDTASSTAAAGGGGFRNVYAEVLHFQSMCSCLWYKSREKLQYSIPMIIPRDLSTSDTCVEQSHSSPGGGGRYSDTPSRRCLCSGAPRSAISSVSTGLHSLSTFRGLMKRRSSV

SMILES | ratio percent of control
COc1ccccc1C1=NCc2nnc(CSC)n2-c2ccc(Cl)cc21 | 54.7% (active)
CCCCCCN=C(CC)c1c(O)n(CCCC)c(=O)[nH]c1=O | 129% (active)
CCOC(=O)C1SC2(C(F)(F)C(F)F)CC1(O)c1c(c(OC)c3occc3c1OC)O2 (stereo not drawn) | 112% [0% buffer, 100% carvedilol maximal block] (active)
